D1 ag = agonists of human D1 dopamine receptor | HEK293 T-REx D1 cells, calcium flux, agonist mode | activation, % at 2 µM | 1% of 360,000 active; further: 0% is about no effect
Target sequence (P21728 whole entry, looked up): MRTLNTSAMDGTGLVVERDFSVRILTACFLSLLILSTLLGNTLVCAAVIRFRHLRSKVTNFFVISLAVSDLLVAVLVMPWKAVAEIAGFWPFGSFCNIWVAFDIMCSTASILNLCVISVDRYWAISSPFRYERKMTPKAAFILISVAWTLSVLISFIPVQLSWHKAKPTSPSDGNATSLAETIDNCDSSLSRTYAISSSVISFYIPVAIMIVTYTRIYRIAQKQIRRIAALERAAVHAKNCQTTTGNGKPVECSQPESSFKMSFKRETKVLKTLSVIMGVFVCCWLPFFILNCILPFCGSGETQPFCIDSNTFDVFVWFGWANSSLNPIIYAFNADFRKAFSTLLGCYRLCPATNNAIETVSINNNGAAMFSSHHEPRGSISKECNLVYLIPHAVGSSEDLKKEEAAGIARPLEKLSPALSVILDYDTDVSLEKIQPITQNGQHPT
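Tetracycline-induced HEK293 TREx D1 cells, force-coupled to calcium signalling, were dye-loaded with a no-wash calcium kit. Compound was pin-added after a 10 s baseline. Fluorescence was read kinetically at 1 cycle/s for 180 s, with calcium rises flagged as agonism.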
TRHR ag = activates the human TRH receptor. 0.18% of 360,000 active. activation, % at 2 µM. P34981. TRHR cells, calcium flux fluo-8, FDSS agonist mode. AID 493084; further: 0% is about no effect
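Read-out: compound-evoked intracellular calcium rise in TRHR cells, fluo-8 dye, kinetic FDSS fluorescence at 1 s/cycle following a 10-cycle baseline. Cells cultured overnight before dye loading (30 min–1.5 h, RT).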
D1 potentiator = human D1 dopamine receptor positive modulation; HEK293 TREx D1 cells, calcium flux, dopamine EC20 potentiation; potentiation, % at 10 µM; 0.036% of 360,000 active; AID 504651; in the data active means potentiation above about 30%; further: 0% is about no effect
TRHR PAM = allosteric enhancers of human TRH receptor; 0.66% of 360,000 active; AID 493056; P34981; enhancement, % at 2 µM; TRHR cells, fluo-8 calcium fluorescence, EC20 TRH enhancement; in the data active means enhancement above about 30%; further: 0% is about no effect
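TRHR-expressing cells loaded with fluo-8 calcium dye were read kinetically (ex 480/em 530) during compound addition, then stimulated with an EC20 of TRH (10 nM final). Enhancement of the Gq-mediated intracellular calcium response was scored.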
D1 antag = antagonists of human D1 dopamine receptor; AID 504652; activity change, negative = inhibition, % at 10 µM; P21728; HEK293 TREx D1 cells, calcium flux, dopamine EC80; stronger effect = lower value; 3.2% of 360,000 active; in the data active means activity change below about -30%; further: on the % scale 0 is the no-effect control and ±100 the full control effect
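HEK293 T-REx cells expressing inducible, force-coupled D1 receptor; no-wash Ca dye, 30–90 min RT. Cmpd → 180 s read at 1 Hz → EC80 DA → 180 s read.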
Starred values were filed as active, the others as inactive. Only some compounds are listed: those with a hit (about 4.7% of all), similar ones and a draw of the others. Unless noted, no stated cut-off is given here; in the data, active means activation above about 30%; inactive means the rest.

Screening CC(C)CCNC(=O)C(=O)NCCC1=CCCCC1 returned D1 ag 1.6, TRHR ag -0.1, D1 potentiator -3.2, TRHR PAM -0.3 and D1 antag -46.9*.
For CCOc1ccc(CCNC(=O)CN2C(=O)COc3ccc(S(=O)(=O)N4CCCC4)cc32)cc1 the results were D1 ag 1.3, TRHR ag 0.8, D1 potentiator 4.0, TRHR PAM -10.0 and D1 antag -6.5.
For CN1CCC(N(C)S(=O)(=O)c2ccc(NC(=O)COc3ccc([N+](=O)[O-])cc3)cc2)CC1 the results were D1 ag 34.4*, TRHR ag 1.9, D1 potentiator -8.4, TRHR PAM -3.3 and D1 antag -3.6.
COc1ccc(-c2nn(C)c3sc(C(=O)Nc4cc(OC)c(OC)c(OC)c4)cc23)cc1OC was read as D1 ag -1.8, TRHR ag -0.9, D1 potentiator 3.5, TRHR PAM 4.5 and D1 antag 8.6.
`O=C(NCC1CCOCC1)c1ccc2nc(Cc3cccc(Cl)c3)oc2c1` gave D1 ag -0.9, TRHR ag 1.5, D1 potentiator -22.8, TRHR PAM -18.5 and D1 antag -53.2*.
For Cc1ccc2ccc3cc(C(=O)N4CCN(c5ccccc5)CC4)nc3c2[nH]1 the results were D1 ag 20.4, TRHR ag -0.8, D1 potentiator -0.9, TRHR PAM 23.8 and D1 antag 29.5.
COCCNc1nc2c(c(=O)n(C)c(=O)n2C)n1Cc1c(F)cccc1Cl was read as D1 ag 3.7, TRHR ag -0.6, D1 potentiator -0.5, TRHR PAM -3.3 and D1 antag 6.3.
Screening Cc1[nH]c2ccccc2c1/C=C/c1nc2ccccc2c(=O)n1-c1cccc([N+](=O)[O-])c1 returned D1 ag -1.0, TRHR ag -0.6, D1 potentiator -9.8, TRHR PAM 0.2 and D1 antag -36.7*.
`CC(=O)c1ccc(N2CCN(C(=O)CCC(=O)Nc3ccc4nc(N5CCN(C)CC5)cc(C)c4c3)CC2)cc1` gave D1 ag -2.7, TRHR ag 0.4, D1 potentiator -8.6, TRHR PAM 2.1 and D1 antag -36.5*.
For CCOC(=O)c1sc(N(Cc2ccccc2)C(=O)CCl)nc1C the results were D1 ag 7.8, TRHR ag 0.2, D1 potentiator -3.5, TRHR PAM -2.1 and D1 antag -1.5.
Screening COC(=O)c1ccc(N)c(CS(=O)(=O)c2ccc(Cl)cc2)c1 returned D1 ag 0.4, TRHR ag -1.0, D1 potentiator -3.0, TRHR PAM -3.0 and D1 antag -4.0.
CCOC(=O)C1=C(c2ccccc2)N=c2s/c(=C\c3cc(OC)c(OC)c(OC)c3)c(=O)n2C1c1cccs1 (configuration not stated) was read as D1 ag 240.2*, TRHR ag 0.5, D1 potentiator -4.0, TRHR PAM -4.2 and D1 antag -1.4.
`Cc1ccc(-n2ncc3c(NCCc4ccccc4)ncnc32)cc1C` gave D1 ag 6.0, TRHR ag 1.4, D1 potentiator -4.1, TRHR PAM 3.4 and D1 antag -58.9*.
`COc1cccc(N2CCN(C(=O)C3CCN(S(=O)(=O)c4cn(C)cn4)CC3)CC2)c1` gave D1 ag -0.3, TRHR ag 0.2, D1 potentiator 0.5, TRHR PAM -1.3 and D1 antag -6.2.
COc1cc(/C=c2\sc3nc(-c4ccncc4)nn3c2=O)ccc1OC(C)=O was read as D1 ag 2.6, TRHR ag 0.7, D1 potentiator -3.2, TRHR PAM -3.3 and D1 antag -4.6.
For COc1cccc(NC(=O)C2CCN(c3nc4ccccc4nc3C(F)(F)F)CC2)c1 the results were D1 ag 3.4, TRHR ag 0.6, D1 potentiator 4.9, TRHR PAM 8.9 and D1 antag 24.9.
Screening Cc1ccc(Nc2nc(C#N)nc(NC3CCCC3)n2)cc1 returned D1 ag 13.1, TRHR ag 0.7, D1 potentiator -6.0, TRHR PAM 1.5 and D1 antag 4.8.
COc1ccccc1CNC(=O)c1ccc(-c2nc(CS(=O)c3ccc(C)cc3)c(C)o2)cc1 (configuration not stated) was read as D1 ag 1.7, TRHR ag -0.8, D1 potentiator -0.7, TRHR PAM 13.2 and D1 antag -7.0.
For Cc1c(/C=N\NC(=O)C2COc3ccc(C(C)(C)C)cc3O2)c2ccccc2n1C (configuration not stated) the results were D1 ag -1.2, TRHR ag 0.9, D1 potentiator -11.8, TRHR PAM -23.8 and D1 antag -85.7*.
c1ccc(Cn2nnc3c(N4CCC5(CC4)OCCO5)ncnc32)cc1 was read as D1 ag -2.0, TRHR ag -0.1, D1 potentiator -6.7, TRHR PAM -2.2 and D1 antag -3.7.
COc1ccc(F)cc1S(=O)(=O)NCC(c1ccco1)S(=O)(=O)c1ccc(F)cc1 (configuration not stated) was read as D1 ag 2.1, TRHR ag 4.4, D1 potentiator 3.7 and TRHR PAM -7.6.
Screening CCOc1ccccc1NC(=O)CSc1nc2ccccc2nc1Cc1ccc(C)cc1 returned D1 ag 8.5, TRHR ag 0.8, D1 potentiator 0.8, TRHR PAM -4.3 and D1 antag -3.0.
For N=c1n(Cc2ccc(Cl)cc2)c2ccccc2n1CC(O)COc1ccccc1 (configuration not stated) the results were D1 ag 68.1*, TRHR ag 1.5, D1 potentiator -2.6, TRHR PAM 5.6 and D1 antag -6.3.
Cc1cccc(-c2nc3c4ccccc4nc(N4CCN(c5ccccc5F)CC4)n3n2)c1 was read as D1 ag 0.9, TRHR ag 0.1, D1 potentiator -6.7, TRHR PAM -3.1 and D1 antag -11.8.
For CN(C)CCC=C1c2ccccc2CCc2ccccc21 the results were D1 ag 11.4, TRHR ag 0.3, D1 potentiator -5.0, TRHR PAM 1.3 and D1 antag -66.7*.
For Cc1cccc2cc(C#N)c(SCC#N)nc12 the results were D1 ag 32.0*, TRHR ag 6.4, D1 potentiator 1.9, TRHR PAM -5.7 and D1 antag 9.4.
For CC(NC(=O)COC(=O)c1ccc(N(C)C)cc1)c1ccccc1 (configuration not stated) the results were D1 ag -0.3, TRHR ag -0.2, D1 potentiator -7.6, TRHR PAM 1.8 and D1 antag -70.0*.
`CC1CN(CC(=O)N2CCc3[nH]c4ccccc4c3C2)CC(C)O1` (configuration not stated) gave D1 ag 1.8, TRHR ag 0.1, D1 potentiator 1.6, TRHR PAM 1.5 and D1 antag -44.2*.
Screening Cc1cc(SCC(=O)OCC(=O)NC(C)c2ccccc2)c(C)cc1Br (configuration not stated) returned D1 ag 8.2, TRHR ag 0.4, D1 potentiator -1.4, TRHR PAM 13.8 and D1 antag -41.3*.
Screening Cc1ccc(S(=O)(=O)c2nnn3c2nc(NCc2ccc(F)cc2)c2sccc23)cc1C returned D1 ag 4.6, TRHR ag 0.7, D1 potentiator -1.4, TRHR PAM -4.8 and D1 antag 1.6.
